# Measurements reported in PubChem BioAssay.
# Where “and” joins values, the source holds several entries; their conditions need not be identical. Equal entries are not always repeated. For part of these data: Potency and affinity values are given separately. Calls of active or inactive are those of the source.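 The calls were made as follows, unless noted: active = compounds whose cell count with miR-34 switched on is under 0.7 times the count with it off; inactive = the rest.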
# What was measured:
# [1] = polyglutamine-triggered caspase-3 activation inhibitors, cell-based (AID 1583); details: polyglutamine-induced caspase-3 activation, cell assay; stronger effect = higher value;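 tested at 10 µM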
# [2] = suppressors of polyQ aggregation in yeast, 75Q-TubU reporter (AID 1593); details: Yeast 75Q polyglutamine aggregation reporter
# [3] = rescue of polyQ-huntingtin neuronal dysfunction in worms, whole organism, C. elegans mechanosensory neurons, N-terminal huntingtin (AID 1599); details: touch response, stronger effect = higher value
# [4] = inhibitors of mitochondrial cytochrome c release, biochemical, purified mitochondria (AID 1603); details: stronger effect = lower value;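 also: mouse liver mitochondria challenged with calcium chloride; signal normalized to the plate average as 100%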
# [5] = inhibitors of polyQ protein aggregation (AID 1604); details: polyglutamine-induced protein aggregation inhibition assay; stronger effect = higher value; tested at 2.5 µM
# [6] = enhancers of glutamate uptake in motor neurons, MN-1 cell line (AID 1612); details: MN-1 motor neuron cells, stronger effect = higher value;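 also: tested at 1 µM final; 0% = mean of DMSO vehicle wells on each plate; positive means more glutamate uptake than control and negative means less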
# [7] = suppressors of polyglutamine aggregation in yeast, 75Q-TubH (AID 1616); details: S. cerevisiae 75Q-TubH polyglutamine aggregation suppression; stronger effect = higher value
# [8] = hESC survival regulators, cell-based (AID 493140; call rule not given here;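 also: cells exposed to compounds for four days before counting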); details: human embryonic stem cell survival screen; stronger effect = higher value
# [9] = liver-stage malaria parasite growth inhibition, primary screen, cell-based, HepG2, luciferase luminescence, HepG2 viability (AID 624349; in the data active = parasite load remaining mostly below about 12%, no sharp cut-off; inactive = mostly above about 10%;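 also: 100% = mean of DMSO negative control wells on the same plate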); details: P. berghei liver stage in HepG2, luciferase luminescence, concentration not given here; parasite load remaining: stronger effect = lower value; viability: measured here: HepG2 viability without parasites
# [10] = target: 6-phosphogluconate dehydrogenase, decarboxylating (Homo sapiens) (UniProt P52209); test: 6PGD enzyme inhibitors, primary screen, biochemical, human, recombinant enzyme, NADPH absorbance (AID 1159550;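 active = at least 20% inhibition of 6-phosphogluconate dehydrogenase activity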); details: recombinant 6PGD, NADPH absorbance 341 nm; at 10 µM; stronger effect = higher value
# [11] = differential killing of epithelial or mesenchymal cells, primary screen, imaging, PC-3E GFP, TEM4-18 mCherry, co-culture (AID 1345086;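 active = compounds killing one labelled cell type while sparing the other, by normalised counts and ratio limits, not self-fluorescent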;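 as to all read-outs here: cells exposed to compound for 72 h before imaging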;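 as to red/green cell ratio (normalised): normalised mesenchymal count divided by normalised epithelial count so high means epithelial killing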); details: imaging cell counts, at 1 µM; for red/green cell ratio (normalised): actives lie on both sides, counts scaled to control wells, 1 = unselective
# [12] = sensitizers of A549 cells to miR-34 induction, primary screen, imaging, A549 dox-inducible miR-34, nuclei and caspase counts (AID 1347080); details: A549 miR-34 inducible, Hoechst nuclei count, 48 h
# [13] = survival rescue of mitochondrial mutant cells in low glucose, primary screen, MELAS cybrids, Rieske KO mouse fibroblasts, CellTiter-Glo (AID 1508586;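 active = mean z-score across replicates of 1.96 or higher in either the MELAS or the Rieske mutant cell line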;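 also: z relative to plate mean and SD of compound and empty wells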)
# [14] = target: Mitogen-activated protein kinase 7 (Homo sapiens) (UniProt Q13164); test: ERK5 transactivation activators in reporter cells, primary screen, cell-based, HTS (AID 1508626;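 active = luciferase signal above three times the same-plate solvent-only control wells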;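 also: luciferase driven by Gal4-ERK5 fusion binding five Gal4 sites before minimal TATA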); details: HeLa Gal4-ERK5 transactivation, 18 h, at 5 µM, stronger effect = higher value
# [15] = reducers of polyQ inclusions in PC12 cells, cell-based, NGF-treated PC12, GFPQ80 (AID 1614); details: PC12 NGF-treated GFP-polyQ80 inclusion reduction;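 also: lower means fewer inclusions and 0 means no inclusions at all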
# [16] = target: NAD(+) hydrolase SARM1 (Homo sapiens) (UniProt Q6SZW1); test: SARM1 TIR NADase inhibitors, cell lysate, NAD-Glo luminescence (AID 1508614;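 active = compound whose remaining NAD level is above about 45 nM, limit read from the data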;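 also: higher remaining NAD means stronger inhibition of SARM1 NADase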); details: SAM-TIR HEK293T lysate NADase, at 1 µM, stronger effect = higher value
# [17] = circadian clock period modulators, cell-based, LOPAC library, luminescence reporter (AID 2774; call rule not given here;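 also: values are relative to mean of DMSO wells on each plate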); details: circadian reporter cells, at 7 µM, actives lie on both sides
# [18] = phospholipid biosynthesis inhibitors in animal cells, primary screen, cell-based, LOPAC library, screen 4 (AID 1347384; call rule not given here); details: phospholipid biosynthesis inhibition screen, at 10 µM
# [19] = viability rescue of complex I mutant cybrids, primary screen, cell-based, galactose medium, ATP luminescence (AID 1645843;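 active = z-score of at least 1.8 in each of two replicates, scored against plate mean and spread of sample wells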;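 also: positive z means more ATP and so rescue of galactose-driven cybrid death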); details: complex I mutant cybrid cells, 72 h, stronger effect = higher value
# [20] = measured here: epithelial PC-3E GFP cell survival
# [21] = measured here: mesenchymal TEM4-18 mCherry cell survival
# [22] = stronger effect = lower value, cell number ratio, induced over uninduced
# [23] = measured here: relative caspase fold change +Dox/-Dox
# [24] = measured here: total cells with miR-34 induction, stronger effect = lower value
# [25] = measured here: total cells without miR-34 induction
# [26] = MELAS cybrid survival, CellTiter-Glo 48 h, stronger effect = higher value
# [27] = Rieske KO mouse fibroblast survival, CellTiter-Glo 72 h
# 6-phosphogluconate dehydrogenase, decarboxylating (Homo sapiens), sequence (P52209 whole entry, looked up): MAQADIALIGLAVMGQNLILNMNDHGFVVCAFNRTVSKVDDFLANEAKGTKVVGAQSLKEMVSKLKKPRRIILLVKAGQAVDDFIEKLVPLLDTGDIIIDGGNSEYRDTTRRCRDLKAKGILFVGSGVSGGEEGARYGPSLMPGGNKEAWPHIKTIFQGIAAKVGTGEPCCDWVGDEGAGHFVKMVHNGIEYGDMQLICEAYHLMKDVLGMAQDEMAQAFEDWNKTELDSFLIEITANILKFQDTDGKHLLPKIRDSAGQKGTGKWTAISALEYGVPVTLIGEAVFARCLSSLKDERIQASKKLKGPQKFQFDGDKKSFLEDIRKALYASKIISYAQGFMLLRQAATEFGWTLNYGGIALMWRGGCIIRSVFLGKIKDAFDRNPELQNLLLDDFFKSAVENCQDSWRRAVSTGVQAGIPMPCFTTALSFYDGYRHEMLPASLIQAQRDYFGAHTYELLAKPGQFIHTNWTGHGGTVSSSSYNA
# Mitogen-activated protein kinase 7 (Homo sapiens), sequence (Q13164 whole entry, looked up, the tested form may be a part): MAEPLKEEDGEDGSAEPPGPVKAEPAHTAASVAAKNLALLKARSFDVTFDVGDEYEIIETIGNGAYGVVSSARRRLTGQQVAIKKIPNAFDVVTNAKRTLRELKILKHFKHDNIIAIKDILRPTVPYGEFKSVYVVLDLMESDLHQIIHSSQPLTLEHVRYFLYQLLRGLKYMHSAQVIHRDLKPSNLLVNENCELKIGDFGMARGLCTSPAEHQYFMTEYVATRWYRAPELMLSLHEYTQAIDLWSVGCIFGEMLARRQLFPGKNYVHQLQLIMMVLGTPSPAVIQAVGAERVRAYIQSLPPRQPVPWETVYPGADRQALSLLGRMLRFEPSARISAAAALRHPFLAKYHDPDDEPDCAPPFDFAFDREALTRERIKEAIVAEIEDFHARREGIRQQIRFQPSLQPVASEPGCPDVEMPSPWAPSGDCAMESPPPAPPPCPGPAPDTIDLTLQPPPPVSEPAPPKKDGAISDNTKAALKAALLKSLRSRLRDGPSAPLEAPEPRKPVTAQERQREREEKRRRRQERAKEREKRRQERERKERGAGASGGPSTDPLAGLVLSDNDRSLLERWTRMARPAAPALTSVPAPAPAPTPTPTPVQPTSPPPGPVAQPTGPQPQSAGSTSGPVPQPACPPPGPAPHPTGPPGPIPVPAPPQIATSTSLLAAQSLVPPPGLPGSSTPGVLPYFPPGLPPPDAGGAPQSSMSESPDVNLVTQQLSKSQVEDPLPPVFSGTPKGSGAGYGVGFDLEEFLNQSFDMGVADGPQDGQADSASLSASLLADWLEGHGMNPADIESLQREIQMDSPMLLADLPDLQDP
# NAD(+) hydrolase SARM1 (Homo sapiens), sequence (Q6SZW1 whole entry, looked up): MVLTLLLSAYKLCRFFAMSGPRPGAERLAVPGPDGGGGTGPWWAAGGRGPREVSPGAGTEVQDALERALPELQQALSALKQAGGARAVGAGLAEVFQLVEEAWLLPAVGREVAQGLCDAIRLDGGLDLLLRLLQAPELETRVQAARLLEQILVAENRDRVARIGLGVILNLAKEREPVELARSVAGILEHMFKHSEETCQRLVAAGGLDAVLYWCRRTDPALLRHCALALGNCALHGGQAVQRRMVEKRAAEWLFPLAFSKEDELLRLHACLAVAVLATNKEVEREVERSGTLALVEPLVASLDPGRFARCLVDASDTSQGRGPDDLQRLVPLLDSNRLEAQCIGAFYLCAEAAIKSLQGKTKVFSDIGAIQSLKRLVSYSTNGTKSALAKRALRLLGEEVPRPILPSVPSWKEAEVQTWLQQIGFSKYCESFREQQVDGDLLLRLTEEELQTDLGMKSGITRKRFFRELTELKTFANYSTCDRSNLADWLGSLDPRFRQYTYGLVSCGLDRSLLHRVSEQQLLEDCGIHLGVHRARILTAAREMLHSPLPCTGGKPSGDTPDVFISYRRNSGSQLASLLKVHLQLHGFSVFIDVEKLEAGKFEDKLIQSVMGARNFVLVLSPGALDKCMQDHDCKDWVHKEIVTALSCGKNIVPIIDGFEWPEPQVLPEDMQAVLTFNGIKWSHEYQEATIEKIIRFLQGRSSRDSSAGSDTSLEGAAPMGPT
compound,measurement,setting,value
CCC(c1ccc(O)cc1)C(CC)c1ccc(O)cc1 (stereo not drawn),inhibition,[1],87.7%
same,score,[2],-0.18
same,rescue above control,[3],0
same,cytochrome c release ratio,[4],0.95
same,inhibition of aggregation,[5],62%
same,glutamate uptake change,[6],-7.89%
same,aggregation suppression score,[7],-0.0418
same,survival,[8],2.75 (inactive)
same,parasite load remaining,[9],53.4% (inactive) and 65.7% (inactive)
same,viability,[9],91.5% and 76.1%
same,inhibition,[10],-4.21% (inactive)
same,red/green cell ratio (normalised),[11],0.99 (inactive)
same,normalised cell number,[11]; [20],1.08
same,normalised cell number,[11]; [21],1.07
same,fold change,[12]; [22],0.875 (inactive) and 0.921 (inactive)
same,fold change,[12]; [23],1.39 and 0.838
same,cell count,[12]; [24],8210 and 9640
same,cell count,[12]; [25],9390 and 10500
same,z-score,[13]; [26],-0.359 (inactive) and -2.3 (inactive)
same,z-score,[13]; [27],0.432 and -0.759
same,luciferase signal,[14],40 AU (inactive)
OCc1ccccc1O[C@@H]1O[C@H](CO)[C@@H](O)[C@H](O)[C@H]1O,inhibition,[1],-10.9%
same,score,[2],1.23
same,rescue above control,[3],-13.2
same,cytochrome c release ratio,[4],0.94
same,inhibition of aggregation,[5],25.2%
same,glutamate uptake change,[6],-4.1%
same,inclusion score,[15],2
same,aggregation suppression score,[7],1.3
same,parasite load remaining,[9],107% (inactive) and 32.5% (inactive)
same,viability,[9],66.8% and 91.3%
same,inhibition,[10],16.9% (inactive)
same,red/green cell ratio (normalised),[11],0.91 (inactive)
same,normalised cell number,[11]; [20],0.63
same,normalised cell number,[11]; [21],0.57
same,fold change,[12]; [22],0.934 (inactive)
same,fold change,[12]; [23],2.93
same,cell count,[12]; [24],12100
same,cell count,[12]; [25],13000
same,remaining NAD,[16],10 nM (inactive)
same,luciferase signal,[14],72 AU (inactive)
Cc1cc(O)c2c(c1)C(=O)c1cc(O)cc(O)c1C2=O,period change,[17],0.05 h (inactive)
same,inhibition,[10],2.17% (inactive)
same,red/green cell ratio (normalised),[11],1.05 (inactive)
same,normalised cell number,[11]; [20],1.08
same,normalised cell number,[11]; [21],1.13
same,fold change,[12]; [22],1.01 (inactive) and 0.837 (inactive)
same,fold change,[12]; [23],1.12 and 1.08
same,cell count,[12]; [24],8200 and 6790
same,cell count,[12]; [25],8110
same,outcome,[18],inactive
same,z-score,[13]; [26],-0.41 (inactive)
same,z-score,[13]; [27],0.119
same,z-score,[19],0.08 (inactive)
NC[C@H]1O[C@H](O[C@H]2[C@H](O)[C@@H](O[C@H]3O[C@H](CO)[C@@H](O)[C@H](N)[C@H]3O)[C@H](N)C[C@@H]2N)[C@H](N)C[C@@H]1O,parasite load remaining,[9],155% (inactive) and 39.4% (inactive) and 27.1% (inactive)
same,viability,[9],107% and 98% and 71.5%
same,inhibition,[10],-0.0775% (inactive)
same,red/green cell ratio (normalised),[11],1.17 (inactive)
same,normalised cell number,[11]; [20],0.88
same,normalised cell number,[11]; [21],1.03
same,fold change,[12]; [22],0.865 (inactive) and 0.994 (inactive) and 0.887 (inactive)
same,fold change,[12]; [23],1.22 and 2.22 and 1.69
same,cell count,[12]; [24],8760 and 12000 and 9090
same,cell count,[12]; [25],10100 and 12100 and 10300
same,z-score,[13]; [26],0.333 (inactive) and -0.0714 (inactive)
same,z-score,[13]; [27],0.434 and -0.898
same,remaining NAD,[16],22 nM (inactive)
same,luciferase signal,[14],84 AU (inactive)
same,z-score,[19],0.605 (inactive)
O=c1c(O)c(-c2ccc(O)cc2O)oc2cc(O)cc(O)c12,inhibition,[1],-17.6%
same,score,[2],1.66
same,rescue above control,[3],-6.82
same,cytochrome c release ratio,[4],0.57
same,inhibition of aggregation,[5],49%
same,glutamate uptake change,[6],-11.3%
same,inclusion score,[15],2
same,aggregation suppression score,[7],0.872
same,period change,[17],0.015 h (inactive)
same,parasite load remaining,[9],81.2% (inactive)
same,viability,[9],66.9%
same,inhibition,[10],-23.3% (inactive)
same,red/green cell ratio (normalised),[11],0.97 (inactive)
same,normalised cell number,[11]; [20],1.01
same,normalised cell number,[11]; [21],0.98
same,fold change,[12]; [22],1.04 (inactive) and 0.943 (inactive)
same,fold change,[12]; [23],0.926 and 0.734
same,cell count,[12]; [24],11400 and 9750
same,cell count,[12]; [25],11000 and 10300
same,outcome,[18],inactive
same,z-score,[13]; [26],-0.297 (inactive)
same,z-score,[13]; [27],0.729
same,luciferase signal,[14],32 AU (inactive)
same,z-score,[19],0.495 (inactive)
